Measured values as given in PubChem BioAssay (NCI).
Compounds without any hit were thinned out: in the full panel of roughly 83,000, 20% have a hit.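 Values shown are percent growth following 48 h exposure of cells in 96-well plates to a single concentration of compound; below 10 was considered active.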 Active and inactive are the calls of the source.

Legend:
Assay in all cases: NCI-60 one-dose screen, 48 h (100 = growth as untreated, 0 = no growth, -100 = all killed)
Settings in all cases: 10 µM unless noted
[1] = system: HCT-15 colon
[2] = system: HT29 colon
[3] = system: SNB-75 CNS
[4] = system: SNB-19 CNS
[5] = system: U251 CNS
[6] = system: PC-3 prostate
[7] = system: SK-MEL-5 melanoma
[8] = system: UACC-62 melanoma
[9] = system: LOX IMVI melanoma
[10] = system: SK-MEL-28 melanoma
[11] = system: SK-MEL-2 melanoma
[12] = system: EKVX NSCLC
[13] = system: SN12C renal
[14] = system: UO-31 renal
[15] = system: TK-10 renal
[16] = system: ACHN renal
[17] = system: CAKI-1 renal
[18] = system: A498 renal
[19] = system: CCRF-CEM leukemia
[20] = system: MOLT-4 leukemia

Measured: growth

CC(C)[C@@H]1C=C2CC[C@H]3[C@](C)(CN)CCC[C@]3(C)[C@H]2CC1
active: [2] -34.1% | [10] -82.1%
inactive: [1] 44.5% | [3] 64.8% | [4] 104% | [5] 14% | [6] 69.6% | [7] 69.3% | [8] 86.3% | [9] 43.6% | [11] 81.7% | [12] 65.6% | [13] 93% | [14] 68.3% | [15] 90.8% | [16] 80.5% | [17] 78.7% | [18] 66.6% | [19] 71% | [20] 49.4%

COc1cc(CN(CCC(O)N2CCCC2=O)Cc2ccc3c(c2)OCO3)cc(OC)c1OC (stereo not given)
inactive: [1] 97.5% | [2] 98.3% | [3] 93.7% | [4] 99.5% | [5] 102% | [6] 89.5% | [7] 111% | [8] 101% | [9] 94.9% | [10] 117% | [11] 94.5% | [12] 107% | [13] 105% | [14] 78.1% | [15] 112% | [16] 100% | [17] 97.1% | [18] 118% | [19] 98.3% | [20] 85.2%

COc1ccc(/C=C/c2nc3ccccc3c(=O)n2-c2ccc(C#Cc3ccc(C(C)(C)C)cc3)cc2C)c(OC)c1
inactive: [1] 59.3% | [2] 78% | [3] 99.4% | [4] 105% | [5] 75.3% | [6] 53% | [7] 69.7% | [8] 72.6% | [9] 80% | [10] 109% | [11] 104% | [12] 85.1% | [13] 89.6% | [14] 79.5% | [15] 101% | [16] 105% | [17] 76.9% | [18] 110% | [19] 75.8% | [20] 76.5%

ClC1(Cl)C2CCCCCCC21 (stereo not given)
inactive: [1] 107% | [2] 97.5% | [3] 97.2% | [4] 99.6% | [5] 109% | [6] 98.7% | [7] 110% | [8] 103% | [9] 108% | [10] 107% | [11] 93% | [12] 107% | [13] 108% | [14] 93.4% | [15] 92.1% | [16] 110% | [17] 98.3% | [18] 79.3% | [19] 109% | [20] 109%

Cc1cc([N+](=O)[O-])c(C)cc1N
inactive: [1] 105% | [2] 92.1% | [3] 86.7% | [4] 108% | [5] 103% | [6] 88.6% | [7] 98.4% | [8] 95.5% | [9] 100% | [10] 103% | [11] 107% | [12] 101% | [13] 106% | [14] 77.6% | [15] 102% | [16] 103% | [17] 92.8% | [18] 87.2% | [19] 106% | [20] 101%

COc1cc(/C=N/NC(=O)Cn2c(-c3ccc(C)o3)nc3ccccc32)ccc1OCc1ccccc1
inactive: [1] 74.1% | [2] 87.2% | [3] 83.2% | [4] 79.6% | [5] 88.5% | [6] 63.1% | [7] 76.6% | [8] 77.8% | [9] 88.1% | [10] 99.1% | [11] 94.5% | [12] 75.2% | [13] 95.4% | [14] 61.8% | [15] 93.4% | [16] 85.4% | [17] 82.6% | [18] 78.5% | [19] 80.6% | [20] 50.2%

CCCCCCCCCCCCCCCCCC1=NCCN1CCO
inactive: [1] 61.7% | [2] 61.5% | [3] 80.6% | [4] 95.5% | [5] 75.6% | [6] 63.6% | [7] 106% | [8] 92% | [10] 89.4% | [11] 88.9% | [12] 78.2% | [13] 86% | [14] 48.7% | [15] 87.9% | [16] 60.7% | [17] 55.7% | [18] 106% | [19] 53.9% | [20] 30.3%
active: [9] -47.2%

Cc1cc(C#Cc2ccc(C(C)(C)C)cc2)ccc1-n1c(/C=C/c2c(Cl)cccc2Cl)nc2ccccc2c1=O
inactive: [1] 90.9% | [2] 93.2% | [3] 82% | [4] 105% | [5] 93.9% | [6] 80.8% | [7] 106% | [8] 101% | [9] 87.3% | [10] 126% | [11] 120% | [12] 89.9% | [13] 104% | [14] 77.2% | [15] 99.1% | [16] 96.2% | [17] 83.9% | [18] 104% | [19] 95.9% | [20] 86.9%

CCN1C(=O)C(C)C=C(C)C=C1C (stereo not given)
inactive: [1] 99.9% | [2] 111% | [3] 104% | [4] 109% | [5] 111% | [6] 123% | [7] 98.1% | [8] 103% | [9] 103% | [10] 116% | [11] 102% | [12] 114% | [13] 112% | [14] 86.8% | [15] 105% | [16] 102% | [17] 107% | [18] 112% | [19] 102% | [20] 92.4%

CC(C)(C)c1nn(-c2ccccc2)c2c1C(=O)CSC(c1ccc3c(c1)OCO3)N2 (stereo not given)
inactive: [1] 89.9% | [2] 100% | [3] 98.4% | [4] 101% | [5] 107% | [6] 84.4% | [7] 110% | [8] 85.3% | [9] 87% | [10] 109% | [11] 101% | [12] 80.2% | [13] 91.3% | [14] 74.8% | [15] 103% | [16] 107% | [17] 81.4% | [18] 113% | [19] 98.1% | [20] 86%

NC(=O)c1ccc[n+](Cc2ccccc2)c1
inactive: [1] 96.7% | [2] 101% | [3] 95.1% | [4] 106% | [5] 92.8% | [6] 94.6% | [7] 97.6% | [8] 99.7% | [9] 95.6% | [10] 103% | [11] 110% | [12] 94% | [13] 101% | [14] 93.8% | [15] 108% | [16] 103% | [17] 97.9% | [18] 74.5% | [19] 93.9% | [20] 49%

CCOCCNc1ccc(S(=O)(=O)c2ccc(N)cc2)cc1N
inactive: [1] 109% | [2] 114% | [3] 96.7% | [4] 114% | [5] 98.2% | [6] 111% | [7] 102% | [8] 95.1% | [9] 91.1% | [10] 112% | [11] 111% | [12] 86.6% | [13] 110% | [14] 90.8% | [15] 111% | [16] 106% | [17] 86.7% | [18] 83.2% | [19] 96% | [20] 107%

O=C(CCCCCCN1CC(=O)N2[C@@H](c3ccc(Cl)c(Cl)c3)c3[nH]c4ccccc4c3C[C@H]2C1=O)NO
inactive: [1] 92.3% | [2] 33.8% | [4] 54.3% | [5] 40.5% | [6] 25.7% | [7] 51.3% | [8] 35.2% | [10] 52.4% | [11] 79.9% | [12] 64.6% | [13] 60.8% | [14] 57% | [15] 40.3% | [16] 70.2% | [17] 48.7% | [18] 86%
active: [3] 6.3% | [9] -55.2% | [19] 7.73% | [20] 8.86%

O=C(CSc1nnc(Cc2ccccc2Nc2c(Cl)cccc2Cl)n1-c1ccccc1)N1N=C(c2ccc3ccccc3c2)CC1c1ccc(Cl)cc1 (stereo not given)
inactive: [1] 98.9% | [2] 86.2% | [3] 81% | [4] 95.1% | [5] 98.3% | [6] 87.1% | [7] 104% | [8] 87.6% | [9] 94% | [10] 112% | [11] 103% | [12] 93.5% | [13] 96.6% | [14] 80% | [15] 95.5% | [16] 109% | [17] 92.7% | [18] 102% | [19] 113% | [20] 98.4%

CN1C(=O)N(C)C2C1NN=c1s/c(=C\c3ccsc3)c(=O)n12 (stereo not given)
inactive: [1] 24.7% | [4] 39.6% | [5] 30.6% | [6] 38.5% | [7] 41.6% | [8] 28.3% | [9] 37.7% | [10] 67.8% | [11] 56.4% | [12] 65.8% | [13] 58.8% | [14] 56% | [15] 76.8% | [16] 47% | [17] 35.7% | [19] 28.8% | [20] 49.7%
active: [2] 9.4% | [3] -7.65% | [18] 7.47%

CC(C)(C)OC[C@@H]1N=C(c2ccc(Br)cc2)Nc2nc3ccccn3c2C1=O
inactive: [1] 44.1% | [2] 21.8% | [3] 77.4% | [4] 76.5% | [5] 63.5% | [6] 53.4% | [7] 38.4% | [8] 53.6% | [9] 58.7% | [10] 68.6% | [11] 49.2% | [12] 81.6% | [13] 84.1% | [14] 52.1% | [15] 95.1% | [16] 75.3% | [17] 64.2% | [18] 66.9% | [19] 67.8% | [20] 53.7%
